Laboratory results published in PubChem BioAssay AID1159580 (chemical genetic matrix, 2015).
The campaign covered roughly 5,500 compounds. About 2,000 (36%) were called active. About 18% were inconclusive and are not listed. This is one part of the list. A number with no mark means an inactive call. No stated cut-off is given here; in the data, active means normalized growth mostly below about 0.91 (no sharp cut-off); inconclusive means no clear call, values can overlap the other calls; inactive means mostly above about 0.92.

Assay: chemical genetic growth profiling, strain panel (AID 1159580);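 further: tested at 20 µM; growth read once vehicle control cultures reached saturation at 30 °C; 1 = growth at the plate median or of vehicle wells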
Conditions: growth OD

## CC(C)=CCc1c2c(c(O)c3c(=O)c(O)c(-c4ccccc4)oc13)C=CC(C)(C)O2
S. cerevisiae deletion strains, locus YJL187C, strain SWE1, stronger effect = lower value
  normalized growth: 0.639 (active)
S. cerevisiae deletion strains, locus YJR043C, strain POL32, stronger effect = lower value
  normalized growth: 0.496 (active)
S. cerevisiae deletion strains, locus YKL009W, strain mrt4, stronger effect = lower value
  normalized growth: 1.02
S. cerevisiae deletion strains, locus YKL068W, stronger effect = lower value
  normalized growth: 0.977
S. cerevisiae deletion strains, locus YKL085W, strain MDH1 (second series), stronger effect = lower value
  normalized growth: 0.984
S. cerevisiae deletion strains, locus YKL085W, strain MDH1, stronger effect = lower value
  normalized growth: 0.984
S. cerevisiae deletion strains, locus YKL160W, strain elf1, stronger effect = lower value
  normalized growth: 0.99
S. cerevisiae deletion strains, locus YKL190W, strain CNB1, stronger effect = lower value
  normalized growth: 0.585 (active)
S. cerevisiae deletion strains, locus YKR001C, strain vps1, stronger effect = lower value
  normalized growth: 0.816 (active)
S. cerevisiae deletion strains, locus YKR026C, strain gcn3, stronger effect = lower value
  normalized growth: 0.899 (active)
S. cerevisiae deletion strains, locus YKR091W, strain srl3, stronger effect = lower value
  normalized growth: 0.831 (active)
S. cerevisiae deletion strains, locus YLL001W, strain dnm1, stronger effect = lower value
  normalized growth: 0.74 (active)
S. cerevisiae deletion strains, locus YLL026W, stronger effect = lower value
  normalized growth: 0.94
S. cerevisiae deletion strains, locus YLL041C, strain sdh2, stronger effect = lower value
  normalized growth: 0.979
S. cerevisiae deletion strains, locus YLR027C, strain aat2, stronger effect = lower value
  normalized growth: 0.86 (active)
S. cerevisiae deletion strains, locus YLR039C, strain RIC1, stronger effect = lower value
  normalized growth: 0.379 (active)
S. cerevisiae deletion strains, locus YLR058C, strain SHM2, stronger effect = lower value
  normalized growth: 0.563 (active)
S. cerevisiae deletion strains, locus YLR102C, strain apc9, stronger effect = lower value
  normalized growth: 0.93
S. cerevisiae deletion strains, locus YLR221C, strain rsa3, stronger effect = lower value
  normalized growth: 0.835 (active)
S. cerevisiae deletion strains, locus YLR258W, strain gsy2, stronger effect = lower value
  normalized growth: 0.892 (active)
S. cerevisiae deletion strains, locus YLR262C, strain YPT6 (second series), stronger effect = lower value
  normalized growth: 0.542 (active)
S. cerevisiae deletion strains, locus YLR268W, strain sec22, stronger effect = lower value
  normalized growth: 0.633 (active)
S. cerevisiae deletion strains, locus YLR320W, strain mms22, stronger effect = lower value
  normalized growth: 0.762 (active)
S. cerevisiae deletion strains, locus YLR342W, strain FKS1, stronger effect = lower value
  normalized growth: 0.514 (active)
S. cerevisiae deletion strains, locus YLR357W, strain rsc2, stronger effect = lower value
  normalized growth: 0.61 (active)
S. cerevisiae deletion strains, locus YLR370C, strain arc18, stronger effect = lower value
  normalized growth: 0.754 (active)
S. cerevisiae deletion strains, locus YLR371W, strain rom2, stronger effect = lower value
  normalized growth: 0.623 (active)
S. cerevisiae deletion strains, locus YLR384C, strain iki3, stronger effect = lower value
  normalized growth: 0.723 (active)
S. cerevisiae deletion strains, locus YLR418C, strain cdc73, stronger effect = lower value
  normalized growth: 0.502 (active)
S. cerevisiae deletion strains, locus YML016C, strain PPZ1, stronger effect = lower value
  normalized growth: 0.484 (active)
S. cerevisiae deletion strains, locus YML032C, strain rad52, stronger effect = lower value
  normalized growth: 0.861 (active)
S. cerevisiae deletion strains, locus YML120C, strain ndi1, stronger effect = lower value
  normalized growth: 0.822 (active)
S. cerevisiae deletion strains, locus YML124C, strain tub3, stronger effect = lower value
  normalized growth: 0.878 (active)
S. cerevisiae deletion strains, locus YMR058W, strain fet3, stronger effect = lower value
  normalized growth: 0.143 (active)
S. cerevisiae deletion strains, locus YMR078C, strain ctf18, stronger effect = lower value
  normalized growth: 0.92
S. cerevisiae deletion strains, locus YMR125W, strain sto1, stronger effect = lower value
  normalized growth: 0.872 (active)
S. cerevisiae deletion strains, locus YMR129W, stronger effect = lower value
  normalized growth: 0.854 (active)
S. cerevisiae deletion strains, locus YMR205C, strain PFK2, stronger effect = lower value
  normalized growth: 0.51 (active)
S. cerevisiae deletion strains, locus YMR223W, strain ubp8, stronger effect = lower value
  normalized growth: 0.711 (active)
S. cerevisiae deletion strains, locus YMR231W, strain pep5, stronger effect = lower value
  normalized growth: 0.533 (active)
S. cerevisiae deletion strains, locus YMR307W, strain GAS1, stronger effect = lower value
  normalized growth: 0.53 (active)
S. cerevisiae deletion strains, locus YNL067W, strain RPL9B, stronger effect = lower value
  normalized growth: 0.697 (active)
S. cerevisiae deletion strains, locus YNL071W, strain lat1, stronger effect = lower value
  normalized growth: 0.898 (active)
S. cerevisiae deletion strains, locus YNL153C, strain GIM3, stronger effect = lower value
  normalized growth: 0.619 (active)
S. cerevisiae deletion strains, locus YNL209W, strain ssb2, stronger effect = lower value
  normalized growth: 0.277 (active)
S. cerevisiae deletion strains, locus YNL233W, strain BNI4, stronger effect = lower value
  normalized growth: 0.548 (active)
S. cerevisiae deletion strains, locus YNL248C, strain rpa49, stronger effect = lower value
  normalized growth: 0.842 (active)
S. cerevisiae deletion strains, locus YNL250W, strain rad50, stronger effect = lower value
  normalized growth: 0.951
S. cerevisiae deletion strains, locus YNL271C, strain bni1, stronger effect = lower value
  normalized growth: 0.886 (active)
S. cerevisiae deletion strains, locus YNL298W, strain CLA4, stronger effect = lower value
  normalized growth: 0.88 (active)
S. cerevisiae deletion strains, locus YNL307C, strain MCK1, stronger effect = lower value
  normalized growth: 0.775 (active)
S. cerevisiae deletion strains, locus YNL322C, strain KRE1 (second series), stronger effect = lower value
  normalized growth: 0.943
S. cerevisiae deletion strains, locus YNR049C, strain mso1, stronger effect = lower value
  normalized growth: 0.958
S. cerevisiae deletion strains, locus YNR052C, strain pop2, stronger effect = lower value
  normalized growth: 0.824 (active)
S. cerevisiae deletion strains, locus YOL006C, strain TOP1, stronger effect = lower value
  normalized growth: 0.319 (active)
S. cerevisiae deletion strains, locus YOL012C, strain htz1
  normalized growth: 0.278
S. cerevisiae deletion strains, locus YOL147C, strain pex11, stronger effect = lower value
  normalized growth: 0.873 (active)
S. cerevisiae deletion strains, locus YOR001W, strain rrp6, stronger effect = lower value
  normalized growth: 0.836 (active)
S. cerevisiae deletion strains, locus YOR061W, strain CKA2, stronger effect = lower value
  normalized growth: 0.528 (active)
S. cerevisiae deletion strains, locus YOR069W, strain VPS5, stronger effect = lower value
  normalized growth: 0.606 (active)
S. cerevisiae deletion strains, locus YOR070C, strain gyp1, stronger effect = lower value
  normalized growth: 0.77 (active)
S. cerevisiae deletion strains, locus YOR080W, strain dia2, stronger effect = lower value
  normalized growth: 0.818 (active)
S. cerevisiae deletion strains, locus YOR083W, strain WHI5, stronger effect = lower value
  normalized growth: 0.616 (active)
S. cerevisiae deletion strains, locus YOR106W, strain vam3, stronger effect = lower value
  normalized growth: 0.832 (active)
S. cerevisiae deletion strains, locus YOR136W, strain idh2, stronger effect = lower value
  normalized growth: 0.84 (active)
S. cerevisiae deletion strains, locus YOR144C, strain elg1, stronger effect = lower value
  normalized growth: 0.893 (active)
S. cerevisiae deletion strains, locus YOR184W, strain ser1, stronger effect = lower value
  normalized growth: 0.661 (active)
S. cerevisiae deletion strains, locus YOR265W, strain rbl2, stronger effect = lower value
  normalized growth: 0.699 (active)
S. cerevisiae deletion strains, locus YOR270C, strain vph1, stronger effect = lower value
  normalized growth: 0.394 (active)
S. cerevisiae deletion strains, locus YOR290C, strain snf2, stronger effect = lower value
  normalized growth: 0.887
S. cerevisiae deletion strains, locus YOR316C, strain cot1, stronger effect = lower value
  normalized growth: 0.865 (active)
S. cerevisiae deletion strains, locus YPL051W, strain arl3, stronger effect = lower value
  normalized growth: 0.48 (active)
S. cerevisiae deletion strains, locus YPL078C, strain atp4, stronger effect = lower value
  normalized growth: 0.879 (active)
S. cerevisiae deletion strains, locus YPL106C, strain sse1, stronger effect = lower value
  normalized growth: 0.83 (active)
S. cerevisiae deletion strains, locus YPL240C, strain hsp82, stronger effect = lower value
  normalized growth: 0.956
S. cerevisiae deletion strains, locus YPL241C, strain CIN2, stronger effect = lower value
  normalized growth: 0.788 (active)
S. cerevisiae deletion strains, locus YPR119W, strain clb2, stronger effect = lower value
  normalized growth: 0.914 (active)
S. cerevisiae deletion strains, locus YPR141C, strain kar3, stronger effect = lower value
  normalized growth: 0.962
S. cerevisiae deletion strains, locus YPR163C, strain tif3, stronger effect = lower value
  normalized growth: 0.771 (active)
S. cerevisiae deletion strains, locus YPR167C, strain met16, stronger effect = lower value
  normalized growth: 0.712 (active)
S. cerevisiae deletion strains, strain wtn01, stronger effect = lower value
  normalized growth: 0.632 (active)
S. cerevisiae strains, strain wild type, stronger effect = lower value
  normalized growth: 0.346 (active)
